Shown are actives, neighbours in structure and some others; about 1.2% of the full set was active somewhere.
RGS7-Gao – RGS7-Galphao binding modulators, primary screen, biochemical, multiplexed bead flow cytometry; binding response (% of control), % at 10 µM; AID 1439, 2008; actives 0.35% (n = 220,000); actives lie on both sides; in the data active = binding response below about 49% or above about 150%; inconclusive = no clear call, values can overlap the other calls; inactive = in between;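 note: fluorescent Galphao held in activated GDP-AlF4 state binding bead-coupled RGS7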
Target sequence (P09471 whole entry, looked up): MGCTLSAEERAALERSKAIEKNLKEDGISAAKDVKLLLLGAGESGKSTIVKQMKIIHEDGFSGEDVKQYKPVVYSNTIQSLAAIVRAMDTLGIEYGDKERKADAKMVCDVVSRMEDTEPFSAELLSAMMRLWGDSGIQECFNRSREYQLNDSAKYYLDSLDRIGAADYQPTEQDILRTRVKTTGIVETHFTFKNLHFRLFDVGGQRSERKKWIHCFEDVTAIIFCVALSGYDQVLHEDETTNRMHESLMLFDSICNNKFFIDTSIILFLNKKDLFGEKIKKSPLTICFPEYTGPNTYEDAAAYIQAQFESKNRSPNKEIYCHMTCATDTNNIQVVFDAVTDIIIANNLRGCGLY
GSH bead fluor – compound fluorescence on glutathione beads, profiling panel, artefact control, biophysical, 488/530 nm, flow cytometry. GSH beads flow cytometry, compound fluorescence 488/530 nm; stronger effect = higher value. fluorescence (KMESF) at 10 µM. actives 0.25% (n = 190,000); in the data active = fluorescence above about 89;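 note: glutathione beads carrying GST-tagged Bcl family fusion proteins plus one bare bead set; values are compound well signal with DMSO vehicle wells as background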
RGS4-Gao reg – modulators of RGS4 binding to Galphao, primary screen, biochemical, multiplexed bead flow cytometry; Guanine nucleotide-binding protein G(o) subunit alpha (Homo sapiens), P09471; actives 0.33% (n = 220,000); actives lie on both sides; binding response (% of control), % at 10 µM; AID 1415, 2008; in the data active = binding response below about 49% or above about 150%; inactive = in between;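 note: fluorescent Galphao activated with aluminum fluoride binding bead-coupled RGS4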
Avidin fluor – green autofluorescence of compounds with avidin beads – biophysical, 488/530 nm, flow cytometry, artefact control, profiling panel; actives 0.38% (n = 220,000); fluorescence (KMESF) at 10 µM; compound fluorescence 488/530 nm; stronger effect = higher value; in the data active = fluorescence above about 47
RGS8-Gao – RGS8-Galphao binding modulators, primary screen, biochemical, multiplexed bead flow cytometry | actives lie on both sides | response (percent of control binding), % at 10 µM | actives 0.34% (n = 220,000); in the data active = response below about 60% or above about 140%; inactive = in between;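 note: Galphao activated as the GDP aluminium fluoride complex binding bead-coupled RGS8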
RGS16-Gao – modulators of RGS16 binding to Galphao, primary screen, biochemical, human proteins, multiplexed bead flow cytometry. Regulator of G-protein signaling 16 (Homo sapiens) + Guanine nucleotide-binding protein …. bead-based flow cytometry RGS16-Galphao binding, fluorescence; actives lie on both sides. binding response (% of control), % at 10 µM. actives 0.38% (n = 220,000). AID 1441, 2008;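 note: Galphao activated by GDP with aluminum fluoride before binding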
RGS4-Gao HTS – modulators of RGS–Galpha-o binding, primary screen, biochemical, multiplexed beads, flow cytometry, RGS4/7/8/16/19; shares compounds with RGS16-Gao; multiplexed bead flow cytometry; RGS4–Galpha-o binding response, % at 10 µM; actives 99% (n = 1,600);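 note: fluorescently labeled Galpha-o bound to GDP with aluminium fluoride binding biotinylated RGS beads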
Biotin-avidin – disruption of biotin probe capture by avidin, counter-screen for RGS protein interaction modulators, biochemical, flow cytometry, bead-based; shares compounds with RGS16-Gao; streptavidin beads, fluorescein-biotin binding; inhibition, % at 10 µM; 1,700 tested, under 10 active; AID 1783, 2009;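 active = inhibition above 50%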;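 note: median green fluorescence of gated singlet beads compared with DMSO control wells; 0% = DMSO wells and 100% = complete loss of bead fluorescence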
RGS8-Gao confirm – RGS8-Galphao binding modulators, confirmation, biochemical, multiplexed bead flow cytometry, single concentration. shares compounds with RGS16-Gao. bead-based flow cytometry RGS8-Galphao binding, fluorescence; actives lie on both sides. binding response (% of control), % at 10 µM. actives 3% (n = 1,700). AID 1836, 2009; in the data active = binding response below about 72% or above about 130%; inactive = in between;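 note: Galphao activated as GDP AlF4 complex before binding bead RGS8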
RGS7-Gao confirm – RGS7-Galphao binding modulators, confirmation, biochemical, multiplexed bead flow cytometry, single concentration. bead-based flow cytometry RGS7-Galphao binding; actives lie on both sides. response (percent of control binding), % at 10 µM. actives 7.8% (n = 1,700). shares compounds with RGS16-Gao; in the data active = response below about 75% or above about 130%; inactive = in between;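 note: fluorescent Galphao activated with GDP and aluminum fluoride binding bead-coupled RGS7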
RGS16-Gao conf – modulators of RGS16-Galphao protein binding, confirmation, biochemical, single concentration, multiplexed bead flow cytometry; actives 4% (n = 1,700); bead-based flow cytometry; actives lie on both sides; AID 1838, 2009; response (% of control binding), % at 10 µM; shares compounds with RGS16-Gao; in the data active = response below about 74% or above about 130%; inactive = in between;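 note: Galphao activated as the GDP aluminium fluoride complex binding bead-coupled RGS16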
RGS4-Gao confirm – modulators of RGS4-Galphao protein binding, confirmation, biochemical, single concentration, multiplexed bead flow cytometry; shares compounds with RGS16-Gao; actives lie on both sides; binding response (% of control), % at 10 µM; actives 4% (n = 1,700); in the data active = binding response below about 74% or above about 130%; inactive = in between
RGS19-Gao conf – regulators of RGS19-Galphao binding, confirmation, biochemical, single point, multiplexed bead flow cytometry | shares compounds with RGS16-Gao | bead-based flow cytometry RGS19-Galphao binding; actives lie on both sides | response (percent of control binding), % at 10 µM | actives 5% (n = 1,700); in the data active = response below about 50% or above about 160%; inactive = in between;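 note: 100% = no compound control and 0% = blank background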
Target sequence (P09471 whole entry, looked up): as above
Target sequence (P49795 whole entry, looked up): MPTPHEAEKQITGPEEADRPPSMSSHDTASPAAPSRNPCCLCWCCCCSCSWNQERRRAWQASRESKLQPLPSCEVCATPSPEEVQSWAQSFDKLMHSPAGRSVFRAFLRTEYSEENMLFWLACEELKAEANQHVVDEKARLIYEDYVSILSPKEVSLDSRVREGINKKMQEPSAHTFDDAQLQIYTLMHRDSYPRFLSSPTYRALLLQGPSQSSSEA
* = called active by the depositor; i = inactive; ? = inconclusive; · = no result shown; [ ] = dose if it differs, or a comment. Unless noted, the rule behind the calls is not given here.

SMILES	RGS7-Gao	GSH bead fluor	RGS4-Gao reg	Avidin fluor	RGS8-Gao	RGS16-Gao	Biotin-avidin	RGS8-Gao confirm	RGS7-Gao confirm	RGS16-Gao conf	RGS4-Gao confirm	RGS19-Gao conf	others
Cn1c(=O)n(C)c2cc(/C=C3/SC(=O)N(CC(=O)N4CCOCC4)C3=O)ccc21	96	15	95	3	93	83	·	·	·	·	·	·
O=C(COc1ccccc1)NC1CCCc2ccccc21 (stereo unspecified)	99	6	95	13	100	99	·	·	·	·	·	·
OC[C@@H](O)C1OC2NC(=S)OC2C1O (stereo partly specified)	102	28	106	11	109	116	·	·	·	·	·	·
Cc1cc(C)n(-c2ncnc3sc4c(c23)CCCC4)n1	95	15	97	9	100	100	·	·	·	·	·	·
OCc1nc2ccccc2n1CCCOc1ccc(Br)cc1	1.2*	40	-3.9*	-4	7.0*	-3.6*	2	101	104	102	104	105
CC(=O)Nc1ccc(/C=N/NC(=O)CNC(=O)c2ccccc2)cc1	109	7	106	7	102	106	·	·	·	·	·	·
CC12CCC(C1)C(C)(C)C2OC(=O)c1ccccc1C(=O)O (stereo unspecified)	?	·	155*[activator]	5	128	145	-1	93	90	92	92	107
Cc1cccc(OCc2nnc(SCc3cc(=O)[nH]c4ccccc34)n2-c2ccccc2)c1	103	11	101	6	97	69	·	·	·	·	·	·
Cc1cc(N2CCN(c3nnnn3-c3ccccc3)CC2)n2ncnc2n1	120	31	131	3	140*[activator]	554	0	95	85	95	90	111	RGS4-Gao HTS=131*
COc1ccc(NC(=O)CC2SC(=N)N(c3ccccc3)C2=O)c(OC)c1 (stereo unspecified)	4.1*	16	4.8*	-1	8.2*	-5.4*	-3	99	90	96	96	96
NC(=O)c1cc(NC(=O)c2ccc(NS(=O)(=O)c3cccs3)cc2)cc(C(N)=O)c1	?	·	101	8	100	98	·	·	·	·	·	·
O=C(O)Cc1csc(-c2cccc(F)c2)n1	109	15	105	14	104	108	·	·	·	·	·	·
NC(N)=NC(N)=Nc1ccc(SC(F)(F)F)cc1	97	11	101	2	72	16*	0	101	100	102	100	100	RGS4-Gao HTS=101*
CC(=O)N1CCN(S(=O)(=O)c2cccc(C(=O)OCC(=O)NC(=O)c3cccn3C)c2)CC1	108	15	112	6	125	185*[activator]	-2	93	81	91	88	83	RGS4-Gao HTS=112*
CCc1ccc(N2C(=O)Nc3ccccc3C2(O)C(=O)N2CCN(c3ccccn3)CC2)cc1 (stereo unspecified)	100	9	99	25	100	101	·	·	·	·	·	·
CC[C@H](CO)NCCN[C@H](CC)CO	100	22	98	12	96	93	·	·	·	·	·	·
Cc1ccc(-n2nnnc2C(=Cc2ccc(N(C)C)cc2)c2nnnn2-c2ccc(C)cc2)cc1	18*	17	23*	·	14*	11*	1	113	100	118	102	91
CC(C)COc1ncnc2c1sc1nc3c(cc12)COC(C)(C)C3	?	·	224*[activator]	75*	130	206*[activator]	-1	102	100	101	100	92
CCC(C)n1c(SCc2ccc([N+](=O)[O-])cc2)nc2ccsc2c1=O (stereo unspecified)	104	10	100	11	99	107	·	·	·	·	·	·
C=CCNC(=O)CN(c1ccc(F)c(Cl)c1)S(C)(=O)=O	107	13	103	7	103	106	·	·	·	·	·	·
COc1ccccc1/C=c1\sc2nc(-c3ccco3)nn2c1=O	·	11	·	·	·	·	2	97	89	94	92	83
Fc1ccc(-c2csc(N3CCOCC3)n2)cc1	?	·	106	8	102	101	·	·	·	·	·	·
Cc1cc(/C=N/Nc2nc(N3CCOCC3)nc(N3CCOCC3)n2)c(C)n1-c1ccccc1	51	21	27*	58*	7.9*	28	0	100	101	101	101	113
c1ccc(-c2nnsc2-c2nc3ccccc3[nH]2)cc1	62	18	84	6	56*	99	-1	106	107	104	107	100	RGS4-Gao HTS=84*
O=C(CSc1nnc(-c2ccncc2)o1)Nc1ccccc1Cl	215*[activator]	28	133	130*	115	250*[activator]	-1	100	102	101	101	100	RGS4-Gao HTS=133*
O=c1c2cc([N+](=O)[O-])ccc2nc(CN2CCN(c3ccccn3)CC2)n1-c1ccccc1F	?	20	102	10	98	97	·	·	·	·	·	·

Screening data deposited in PubChem BioAssay by NMMLSC.
